# From PubChem BioAssay
# An excerpt weighted towards active compounds, which were near 6.8% of everything screened.
# C diff HTS: C. difficile growth inhibition; Clostridium difficile clinical isolate growth, OD600, 24 h; hits give low values; actives 0.25% (n = 86,000); growth activity, negative = inhibition, % at 16 µg/mL (by protocol);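 active = mean growth activity at or below -80% and every replicate also at or below -80%; inconclusive = mean at or below -80% but some replicate above -80%; inactive = mean growth activity above -80%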;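 note: 0% = DMSO wells and -100% = levofloxacin 16 µg/mL wells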
# T cruzi growth-1: blocks T. cruzi growth in NIH3T3 culture; T. cruzi beta-gal in NIH3T3, GalScreen luminescence, 90 h; inhibition, % at 8.34 µM; actives 5.9% (n = 77,000); AID 624255;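 active = mean inhibition above about 93%, with at least 55% of replicates each passing it, limit read from the data, passing the limit was not always enough; inconclusive = only one of those two conditions holds; inactive = neither condition holds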
# Pf Dd2 growth: P. falciparum Dd2 growth inhibition; actives 2.3% (n = 94,000); SYBR Green, 72 h; hits give low values; AID 1159554; activity change, % at 10 µM; in the data active = activity change below about -80%; inconclusive = no clear call, values can overlap the other calls
# T cruzi growth-2: Trypanosoma cruzi proliferation inhibition | inhibition, % at 8.35 µM | T. cruzi beta-gal in NIH3T3, GalScreen luminescence, 90 h | actives 72% (n = 5,600) | shares compounds with T cruzi growth-1;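 active = mean replicate inhibition above about 95% and at least 55% of replicates individually reaching it, limit read from the data; inconclusive = only one of the two criteria is met; inactive = neither criterion is met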
# T cruzi growth-3: inhibitors of T. cruzi proliferation. shares compounds with T cruzi growth-1. AID 651740. actives 21% (n = 5,600). T. cruzi beta-gal in NIH3T3, GalScreen luminescence, 90 h. inhibition, % at 2.09 µM;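 active = mean inhibition above about 95%, with at least 55% of replicates also reaching it, limit read from the data; inconclusive = meets just one of the two conditions; inactive = meets neither condition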;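 note: plate controls were neutral control median for no effect and positive control median for full effect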
# NIH3T3 tox: NIH/3T3 (mouse) viability loss | shares compounds with T cruzi growth-1 | AID 651742 | NIH/3T3 viability, CellTiter-Glo ATP luminescence, 90 h | cytotoxicity (signal decrease), % at 8.35 µM | actives 14% (n = 5,600);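 active = mean signal decrease across replicates above about 35% based on untreated-well scatter, with enough replicates individually passing, limit read from the data; inconclusive = no rule stated though some were filed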;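 note: 0% = median of neutral control wells and 100% = median of positive control wells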
# NIH3T3 tox 2: NIH/3T3 (mouse) viability loss. NIH/3T3 viability, CellTiter-Glo ATP luminescence, 90 h. actives 56% (n = 5,600). inhibition, % at 24.9 µM. shares compounds with T cruzi growth-1;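 active = mean loss of cell viability signal at or above a set limit, and enough replicates individually reaching it; inconclusive = meets only the mean limit or only the replicate share; inactive = meets neither condition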;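 note: 0% = median of neutral control wells and 100% = median of positive control wells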
# * hit, by the source's call; ? = inconclusive; · = not tested or not shown.
SMILES,C diff HTS,T cruzi growth-1,Pf Dd2 growth,T cruzi growth-2,T cruzi growth-3,NIH3T3 tox,NIH3T3 tox 2
C[C@H](CO)N1C[C@H](C)[C@H](CN(C)C(=O)NC2CCCCC2)Oc2ccc(NC(=O)Cc3ccccc3)cc2C1=O,-1.4,14.7,8.5,·,·,·,·
C[C@@H]1CCCCO[C@H](CN(C)Cc2ccc(C(=O)O)cc2)[C@@H](C)CN([C@H](C)CO)C(=O)c2cc(NC(=O)C3CCCCC3)ccc2O1,-9.2,0.0,32.2,·,·,·,·
Cc1ccc(-c2cnc3c(c2)C(=O)N([C@@H](C)CO)C[C@H](C)[C@@H](CN(C)C(=O)c2cccnc2)O3)cc1,-4.3,29.5,-4.3,·,·,·,·
OC[C@@H]1[C@H](c2ccc(/C=C/c3ccccc3)cc2)[C@H]2CN(CCC(F)(F)F)CCCCN12,40.8,101.5*,-74.7,79.4,106.8*,73.1*,105.2*
O=C(C[C@@H]1CC[C@H]2[C@@H](COC[C@@H](O)CN2CC2CCOCC2)O1)N1CCOCC1,·,17.0,3.4,·,·,·,·
O=C(C[C@@H]1C[C@H]2c3cc(NC(=O)NC4CCCCC4)ccc3O[C@H]2[C@@H](CO)O1)NCc1ccccc1,·,51.7,-9.7,·,·,·,·
C[C@@H]1CCCCO[C@@H](CN(C)C(=O)NC2CCCCC2)[C@@H](C)CN([C@@H](C)CO)C(=O)c2cc(NC(=O)Nc3ccccc3)ccc2O1,11.4,59.7,-63.9,·,·,·,·
CCC(=O)N(C)C[C@@H]1Oc2ncc(C#Cc3ccccc3)cc2C(=O)N([C@H](C)CO)C[C@@H]1C,-4.5,24.2,2.0,·,·,·,·
C/C=C/c1ccc2c(c1)O[C@H](CN(C)S(=O)(=O)c1ccccc1OC)[C@@H](C)CN([C@H](C)CO)S2(=O)=O,8.9,116.5*,-55.7,106.2*,86.4,39.1*,?
O=C(Nc1ccccc1F)N1CCCCN2[C@H](C1)[C@H](c1ccc(-c3cccnc3)cc1)[C@@H]2CO,-12.6,104.3*,20.1,?,-6.9,-11.4,-12.2
CO[C@@H]1CN(C)C(=O)c2ccc(NC(=O)C3CCOCC3)cc2OC[C@H](C)N(Cc2cccnc2)C[C@H]1C,·,·,56.9,·,·,·,·
COc1cccc(C#Cc2ccc([C@H]3[C@@H](CO)N4C(=O)CN(C(=O)c5ccncc5)C[C@H]34)cc2)c1,1.9,·,-9.2,·,·,·,·
C/C=C/c1ccc2c(c1)O[C@@H](CN(C)C(=O)Nc1cccc(F)c1)[C@H](C)CN([C@H](C)CO)S2(=O)=O,2.5,-102.0,-33.3,·,·,·,·
CO[C@H]1CN(C)C(=O)c2ccc(NC(=O)Nc3ccccc3)cc2OC[C@@H](C)N(C(=O)CN(C)C)C[C@H]1C,·,-20.3,7.6,·,·,·,·
C[C@@H]1CCCCO[C@@H](CN(C)Cc2ccncc2)[C@@H](C)CN([C@@H](C)CO)C(=O)c2cc(NC(=O)NC3CCCCC3)ccc2O1,14.5,103.1*,-5.4,35.3,0.7,-30.6,3.3
CN1C(=O)c2cc(NS(=O)(=O)c3cccc(F)c3)ccc2OC[C@H]2O[C@H](CC(=O)NCCN3CCCCC3)CC[C@H]21,-4.0,-20.0,-18.1,·,·,·,·
Cc1ccc(S(=O)(=O)Nc2ccc3c(c2)C(=O)N([C@@H](C)CO)C[C@@H](C)[C@H](CN(C)C(=O)NC(C)C)O3)cc1,-1.3,-41.4,5.5,·,·,·,·
CCCN1[C@@H]2c3ccc(-c4ccccc4OC)c(=O)n3C[C@@H]2[C@@H](CO)[C@@H]1C(=O)OC,-1.9,6.0,17.0,·,·,·,·
COc1ccccc1S(=O)(=O)N(C)C[C@@H]1Oc2cc(/C=C/c3ccccc3)ccc2S(=O)(=O)N([C@H](C)CO)C[C@H]1C,8.1,123.8*,?,104.8*,103.4*,63.2*,70.8*
COc1ccccc1NC(=O)N1CC[C@@H]2[C@H]1c1cc(-c3ccc(F)cc3)ccc1N(C)[C@@H]2CO,0.1,112.0*,-12.5,97.6*,107.3*,14.5,33.9*
COc1ccc(CN(C)C[C@H]2OCCCC[C@@H](C)Oc3ccc(NC(=O)Nc4ccc5c(c4)OCO5)cc3C(=O)N([C@H](C)CO)C[C@H]2C)cc1,·,106.4*,-70.9,106.3*,82.7,0.5,63.7*
CC(=O)N(C)C[C@@H]1Oc2cc(-c3ccc(F)cc3)ccc2S(=O)(=O)N([C@H](C)CO)C[C@H]1C,6.4,-2.0,0.1,·,·,·,·
Cc1ccccc1-c1ccc2c(c1)O[C@@H](CN(C)C(=O)Nc1ccc(F)cc1)[C@@H](C)CN([C@H](C)CO)S2(=O)=O,12.7,·,-8.4,·,·,·,·
C[C@@H]1CN([C@H](C)CO)S(=O)(=O)c2ccc(C#CC3CCCC3)cc2O[C@H]1CN(C)C(=O)c1cccc(F)c1,·,122.5*,-85.3*,100.6*,89.6,4.9,102.7*
